HSD17B inhib: inhibitors of human HSD17B10 dehydrogenase | Q99714 | recombinant HSD17B10, NADH fluorescence kinetic | Potency, µM (series often up to 57.1 µM), inactives show at the top dose activity change, negative = inhibition, hits mostly inhibitors | hit rate 7.6% among 75,000 | AID 893;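 also: the protocol describes HADH2 (HSD17B10) and not the HSD17B4 of the title; potency is read from the fitted curve at half-maximal effect; % is scaled to controls: 0 for no effect and ±100 for the full control effect; nearly all actives have a fitted effect of over 70% in size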
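20 nM HADH2, pH 9.0 Tris/Tween; cpd preinc 15 min RT; start w/ 1 mM NAD+ + 90 uM b-hydroxybutyryl-CoA; kinetic fluor ex360/em450 q30s x 4 min; delta last-first.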
A350 fluor: compound fluoresces in the Alexa 350 spectral region; hit rate 11% among 59,000; Compound autofluorescence, 340/450 nm, Alexa 350 dye-equivalents; hits give high values; max dye-equivalent concentration, M; in the data active = max dye-equivalent concentration above about 10 nM; inconclusive = mostly about 1.1 nM to 9.6 nM
AID923: qHTS Assay for Allosteric/Competitive Inhibitors of Caspase-1: Spectroscopic Profiling in AFC Spectral Region; compound fluorescence, AFC spectral region (405/520 nm); Potency, µM (highest dose often 57.5 µM), inactives show at the highest dose fluorescence increase, usual class: activators; hit rate 1.1% among 75,000; AID 923, 2007; also: potency is read from the fitted curve at half-maximal effect; 0% is about no effect
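Compound autofluorescence profiled at 405 nm ex/520 nm em during kinetic caspase 1 run (50 nM enzyme, 5 uM Ac-WEHD-AFC, HEPES pH 7.5, 10 mM DTT). Titration up to 57 uM; baseline from regression intercept, normalized to AFC standard curve.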
HADH2 inh: HADH2 (human) dehydrogenase inhibition; hit rate 3.4% among 73,000; recombinant HADH2, NADH fluorescence, beta-hydroxybutyryl-CoA; Q99714; Potency, µM (doses to about 57.1 µM), for the others: at the top dose activity change, negative = inhibition, actives largely listed as inhibitors; also: potency is read from the fitted curve at half-maximal effect; % is scaled to controls: 0 for no effect and ±100 for the full control effect; nearly all actives have a fitted effect of over 60% in size
Target sequence (Q99714 whole entry, looked up, one chain of several): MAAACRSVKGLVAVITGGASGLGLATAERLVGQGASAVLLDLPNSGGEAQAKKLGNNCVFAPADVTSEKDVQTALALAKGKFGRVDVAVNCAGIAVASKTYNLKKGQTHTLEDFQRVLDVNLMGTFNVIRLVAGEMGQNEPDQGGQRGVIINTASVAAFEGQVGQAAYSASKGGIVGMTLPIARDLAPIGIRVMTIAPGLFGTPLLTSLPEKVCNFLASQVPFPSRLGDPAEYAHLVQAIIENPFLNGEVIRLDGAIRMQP
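NADH fluorescence (ex 360/em 450 nm) read every 30 s for 4 min; activity taken as last-minus-first time point difference. Enzyme 20 nM, NAD+ 1 mM, beta-hydroxybutyryl-CoA 90 uM, pH 9.0 Tris buffer.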
CRE-bla Fsk: alters forskolin-stimulated CRE reporter signaling in CHO cells; CHO CRE-bla reporter (cAMP response element driving beta-lactamase), forskolin EC10, beta-lactamase ratio; Potency, µM (doses to about 38.2 µM), without a hit: top-dose activity change, negative = inhibition, actives largely listed as activators; AID 662; hit rate 2.5% among 71,000; active = well fitted activation curve with a large enough effect in the signal ratio, with a control signal flat, not every such curve was filed as active; inconclusive = small, poorly fitted or top-dose-only effect, or effect the other way, or a change in a side signal; the % refers to the signal ratio; also: potency is read from the fitted curve at half-maximal effect; % of control where 0% means no effect
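qHTS titration format; CRE-bla CHO reporter; stimulus EC10 NKH 477, a water-soluble forskolin. Read: CCF4 460/530 nm ratio. Potency expressed as AC50 for activators or inhibitors.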
4-MU autofl: 4-MU region autofluorescence; compound autofluorescence, 340/450 nm, 4-MU equivalents; hits give high values; max dye-equivalent concentration, M; hit rate 11% among 59,000; in the data active = max dye-equivalent concentration above about 10 nM; inconclusive = mostly about 1.1 nM to 9.6 nM
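Intrinsic fluorescence at 340/450 nm (ex/em) was read after 15 min at room temperature in pH 8.0, 100 mM Tris. Each compound concentration expressed as 4-MU-equivalent concentration from a six-point 4-MU standard series on each plate.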
Active calls of the source: *; i = inactive; ? = inconclusive; / = no result given; [ ] = remark or other dose. Hits are enriched below; roughly 14% of the tested compounds scored in any of these assays. Unless noted, calls follow the shape of the dose curve; as a rule, active = well fitted curve in the direction sought with a large enough effect; inconclusive = small, poorly fitted or top-dose-only effect, or another doubt; inactive = no such curve, though single readings can be large; an effect the other way counts as inactive or inconclusive.

SMILES | HSD17B inhib | A350 fluor | AID923 | HADH2 inh | CRE-bla Fsk | 4-MU autofl
C[C@@H](C(=O)Nc1ccc2ccccc2c1)[C@H]1C[C@]1(C)[C@H](NC(=O)c1ccccc1)c1ccccc1 | -1% | / | -1% | 0% | ? | /
CCOC(=O)c1ccc(NC(=O)N2CCN(CCc3ccccc3)CC2)cc1 | 8% | i | -2% | -2% | ? | i
COc1ccccc1CN1CCCC2(CCN(C(C)=O)CC2)C1 | 0% | i | 1% | 9% | 0% | i
CC1(C)CC(=O)C(C#N)=C(NCCCO)C1 | 4% | / | 0% | -3% | -4% | /
CC[C@H]1C2=C3C(CC[C@H]4C(OCc5ccc(F)cc5C(F)(F)F)OC[C@](C)([C@@H]34)N(C(=O)OC(C)(C)C)C2)C(COC(C)=O)C1COC(C)=O (stereo partly specified) | 1% | / | 0% | 7% | ? | /
O=c1ccc2ccc(OCc3nnc(-c4ccccc4Br)o3)cc2o1 | ? | 7.7e-08M* | 1% | ? | ? | 6.9e-08M*
Cc1ccccc1Cc1c(C)nc2nc(SCC(=O)NCc3ccco3)nn2c1C | 32µM* | i | 0% | -3% | -3% | i
CC1(C)CC(CCNC(=O)c2ccco2)CC(C)(C)N1 | 8% | i | -3% | 0% | -3% | i
Cc1oc2c(CN3CCCC3)c(O)ccc2c(=O)c1-c1ccc(Cl)cc1 | 32µM* | 7.3e-07M* | 0% | 25µM* | 24% | 5.4e-07M*
COc1ccccc1-c1nnc(Nc2nc3c(OC)cccc3s2)o1 | 69% | 9.4e-07M* | 0% | 32µM* | ? | 1.1e-06M*
Cc1nc2cnc(OCc3ccccc3)nc2n(Cc2ccc(F)cc2)c1=O | -22% | i | 0% | -2% | ? | i
COC(=O)[C@@H]1C[C@H]1[C@@H](NS(=O)(=O)c1ccc(-c2ccccc2)cc1)c1ccccc1 | 3% | / | 2% | 2% | 1% | /
CCOc1ccc2nc(COC(=O)c3ccco3)c(C(C)=O)[n+]([O-])c2c1 | -2% | i | 2% | 8% | 5% | i
Cn1c(CN2CCCCC2)c(C#N)c2ccccc21 | ? | ? | 3% | -3% | ? | ?
CC(C)CO/N=C1/[C@H]2O[C@@H]2[C@@H](O)[C@H]2[C@H]1CCn1c(=O)n(Cc3cc4c(cc3Cl)OCO4)c(=O)n12 | 0%[11.4 µM] | / | 2%[11.5 µM] | 8%[11.4 µM] | / | /
CN(C)c1ccc(-c2cc(N(C)Cc3ccco3)ncn2)cc1 | 13µM* | 2e-07M* | 6% | 32µM* | ? | 1.9e-07M*
S=C1N[C@H](c2ccccc2)N[C@H](c2ccccc2)S1 | -17%[11.4 µM] | i | -2%[11.5 µM] | ? | 12%[7.6 µM] | i
COc1ccc(CCNC(=O)c2sc(=S)n(C)c2N)cc1 | ? | 9.5e-08M* | 12% | 7% | ? | 6.9e-08M*
COCc1cc(=O)n2[nH]c(-c3ccccc3)cc2n1 | 32µM* | / | 0% | 32µM* | -1% | /
Cc1nn(CCC(=O)O)c2nc(-c3cccnc3)cc(C(F)(F)F)c12 | 25µM* | 1.1e-07M* | 0% | 25µM* | 10µM* | 1.2e-07M*
Nc1nc(-c2cccnc2)nn1C(=O)Cc1ccccc1 | ? | 1.3e-08M* | 0% | ? | 13% | 1.2e-08M*
Cc1ccc(NC2c3ncccc3C(=O)N2c2ccccc2C)cc1C (stereo unspecified) | 20µM* | ? | 2% | ? | ? | i
COc1ccc(OC)c(C(=O)CSc2nnnn2C)c1 | -10% | 2.8e-08M* | 0% | -26% | 6% | 3.1e-08M*
N/C(=N\S(=O)(=O)c1ccc(Cl)s1)c1ccccc1 | / | 2.5e-08M* | / | / | / | 2.2e-08M*

High-throughput results: PubChem BioAssay, National Center for Advancing Translational Sciences (NCATS)
